Active and inactive are the calls of the source. The calls were made as follows: active = hit-call score of the fitted dose curve at least 0.9, where 1 is the maximum; inactive = score below 0.9.
Columns and labels:
[1] = CEETOX_H295R_PROG: CeeTox H295R High-throughput Steroidogenesis Assay for Progesterone (PROG) (AID 2283442); settings: actives raise or lower the signal;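 as to AC50: human H295R adrenal cells primed with 10 µM forskolin before dosing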
How it was run: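 Progesterone secreted by human H295R cells was measured by LC-MS/MS following 48 h chemical exposure at 0.1% DMSO, preceded by 48 h forskolin (10 uM) stimulation. Same-well MTT viability; cytotoxic concentrations diluted 10- or 100-fold and retested.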

[2] = read-out: Tumor necrosis factor receptor superfamily member 6 (Homo sapiens) (UniProt P25445); assay: LTEA_HepaRG_FAS: Life Technologies and Expression Analysis (LTEA) Assay for Fas cell surface death receptor (FAS) using HepaRG (AID 2283447); settings: mRNA level, 48 h; actives raise or lower the signal
How it was run: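 Differentiated human HepaRG cells, pre-cultured 48 h, were exposed in duplicate for 48 h to 8-point half-log concentrations (top 100 uM, 0.5% DMSO) in serum-free induction medium; FAS mRNA measured by qRT-PCR, normalized to ACTB/GAPDH/POLR2A, bidirectional fit versus DMSO.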

[3] = read-out: Fatty acid synthase (Homo sapiens) (UniProt P49327); assay: LTEA_HepaRG_FASN: Life Technologies and Expression Analysis (LTEA) Assay for Fatty Acid Synthase (FASN) using HepaRG (AID 2283448); settings: mRNA level, 48 h; actives raise or lower the signal
How it was run: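 FASN expression changes, up or down relative to 0.5% DMSO, were measured by qRT-PCR in human HepaRG cells after 48 h treatment with chemicals at eight concentrations (half-log steps from 100 uM).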

[4] = read-out: Cyclin D2 (CCND2), CCND2 (gene 894); assay: LTEA_HepaRG_CCND2: Life Technologies and Expression Analysis (LTEA) Assay for Cyclin D2 (CCND2) using HepaRG (AID 2283449); settings: mRNA level, 48 h; actives raise or lower the signal;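 also: CCND2 transcript measured by TaqMan qRT-PCR and normalised to three housekeeping genes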
How it was run: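 Differentiated human HepaRG cells were exposed for 48 h in serum-free induction medium to eight half-log concentrations topping at 100 uM (0.5% DMSO vehicle). CCND2 mRNA was quantified by TaqMan qRT-PCR, normalised to ACTB, GAPDH and POLR2A, and fitted bidirectionally against DMSO.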

[5] = read-out: Cyclin Dependent Kinase Inhibitor 1A (CDKN1A), CDKN1A (gene 1026); assay: LTEA_HepaRG_CDKN1A: Life Technologies and Expression Analysis (LTEA) Assay for Cyclin Dependent Kinase Inhibitor 1A (CDKN1A) using HepaRG (AID 2283450); settings: mRNA level, 48 h; actives raise or lower the signal
How it was run: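 Expression quantified by Fluidigm qRT-PCR with ACTB, GAPDH and POLR2A normalization, fitted bidirectionally against 0.5% DMSO. Cells: HepaRG, plated 48 h then treated 48 h in serum-free induction medium, top concentration 100 uM with half-log dilutions.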

[6] = read-out: Cyclin D1 (CCND1), CCND1 (gene 595); assay: LTEA_HepaRG_CCND1: Life Technologies and Expression Analysis (LTEA) Assay for Cyclin D1 (CCND1) using HepaRG (AID 2283451); settings: mRNA level, 48 h; actives raise or lower the signal;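 as to AC50: TaqMan qRT-PCR transcript level normalised to ACTB GAPDH and POLR2A housekeeping genes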
How it was run: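 Expression of CCND1 was quantified by qRT-PCR on Fluidigm arrays using ACTB, GAPDH and POLR2A as reference genes. HepaRG cultures, plated 48 h beforehand, were dosed for 48 h at up to 100 uM (half-log, 8 points) in 0.5% DMSO.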

[7] = read-out: catalase (CAT), CAT (gene 847); assay: LTEA_HepaRG_CAT: Life Technologies and Expression Analysis (LTEA) Assay for catalase (CAT) using HepaRG (AID 2283452); settings: mRNA level, 48 h; actives raise or lower the signal;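 as to AC50: TaqMan qRT-PCR signal normalized to ACTB GAPDH and POLR2A housekeeping genes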
How it was run: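 Differentiated HepaRG cells in serum-free induction medium were dosed 48 h in duplicate, eight half-log concentrations from 100 uM in 0.5% DMSO. Transcript measured by TaqMan qRT-PCR, normalised to ACTB/GAPDH/POLR2A, fitted bidirectionally against DMSO.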

[8] = read-out: flavin-containing dimethylaniline monooxygenases 3 (FMO3), FMO3 (gene 2328); assay: LTEA_HepaRG_FMO3: Life Technologies and Expression Analysis (LTEA) Assay for flavin-containing dimethylaniline monooxygenases 3 (FMO3) using HepaRG (AID 2283453); settings: mRNA level, 48 h; actives raise or lower the signal
How it was run: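 Differentiated HepaRG cells in serum-free induction medium, exposed 48 h in duplicate to 8 half-log concentrations up to 100 uM in 0.5% DMSO. FMO3 mRNA by qRT-PCR, normalized to ACTB, GAPDH, POLR2A; bidirectional fit vs DMSO.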

[9] = read-out: Cytochrome P450 (CYP1A1), CYP1A1 (gene 1543); assay: LTEA_HepaRG_CYP1A1: Life Technologies and Expression Analysis (LTEA) Assay for Cytochrome P450 (CYP1A1) using HepaRG (AID 2283454); settings: mRNA level, 48 h; actives raise or lower the signal
How it was run: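 CYP1A1 transcript levels measured by Fluidigm qRT-PCR against three housekeeping genes, 48 h after chemical dosing of human HepaRG cells (highest concentration 100 uM, half-log steps, 0.5% DMSO vehicle). Gain or loss of signal fitted relative to DMSO.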

[10] = read-out: CFLAR gene, CFLAR (gene 8837); assay: LTEA_HepaRG_CFLAR: Life Technologies and Expression Analysis (LTEA) Assay for CFLAR gene using HepaRG (AID 2283455); settings: mRNA level, 48 h; actives raise or lower the signal
How it was run: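 HepaRG cells were plated for 48 h, switched to serum-free induction medium, then exposed in duplicate for 48 h to 8 concentrations (top 100 uM, half-log steps, 0.5% DMSO). CFLAR mRNA was measured by qRT-PCR, normalized to ACTB, GAPDH and POLR2A.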

Measured: AC50

Chain of Fatty acid synthase (Homo sapiens) (P49327 whole entry, looked up): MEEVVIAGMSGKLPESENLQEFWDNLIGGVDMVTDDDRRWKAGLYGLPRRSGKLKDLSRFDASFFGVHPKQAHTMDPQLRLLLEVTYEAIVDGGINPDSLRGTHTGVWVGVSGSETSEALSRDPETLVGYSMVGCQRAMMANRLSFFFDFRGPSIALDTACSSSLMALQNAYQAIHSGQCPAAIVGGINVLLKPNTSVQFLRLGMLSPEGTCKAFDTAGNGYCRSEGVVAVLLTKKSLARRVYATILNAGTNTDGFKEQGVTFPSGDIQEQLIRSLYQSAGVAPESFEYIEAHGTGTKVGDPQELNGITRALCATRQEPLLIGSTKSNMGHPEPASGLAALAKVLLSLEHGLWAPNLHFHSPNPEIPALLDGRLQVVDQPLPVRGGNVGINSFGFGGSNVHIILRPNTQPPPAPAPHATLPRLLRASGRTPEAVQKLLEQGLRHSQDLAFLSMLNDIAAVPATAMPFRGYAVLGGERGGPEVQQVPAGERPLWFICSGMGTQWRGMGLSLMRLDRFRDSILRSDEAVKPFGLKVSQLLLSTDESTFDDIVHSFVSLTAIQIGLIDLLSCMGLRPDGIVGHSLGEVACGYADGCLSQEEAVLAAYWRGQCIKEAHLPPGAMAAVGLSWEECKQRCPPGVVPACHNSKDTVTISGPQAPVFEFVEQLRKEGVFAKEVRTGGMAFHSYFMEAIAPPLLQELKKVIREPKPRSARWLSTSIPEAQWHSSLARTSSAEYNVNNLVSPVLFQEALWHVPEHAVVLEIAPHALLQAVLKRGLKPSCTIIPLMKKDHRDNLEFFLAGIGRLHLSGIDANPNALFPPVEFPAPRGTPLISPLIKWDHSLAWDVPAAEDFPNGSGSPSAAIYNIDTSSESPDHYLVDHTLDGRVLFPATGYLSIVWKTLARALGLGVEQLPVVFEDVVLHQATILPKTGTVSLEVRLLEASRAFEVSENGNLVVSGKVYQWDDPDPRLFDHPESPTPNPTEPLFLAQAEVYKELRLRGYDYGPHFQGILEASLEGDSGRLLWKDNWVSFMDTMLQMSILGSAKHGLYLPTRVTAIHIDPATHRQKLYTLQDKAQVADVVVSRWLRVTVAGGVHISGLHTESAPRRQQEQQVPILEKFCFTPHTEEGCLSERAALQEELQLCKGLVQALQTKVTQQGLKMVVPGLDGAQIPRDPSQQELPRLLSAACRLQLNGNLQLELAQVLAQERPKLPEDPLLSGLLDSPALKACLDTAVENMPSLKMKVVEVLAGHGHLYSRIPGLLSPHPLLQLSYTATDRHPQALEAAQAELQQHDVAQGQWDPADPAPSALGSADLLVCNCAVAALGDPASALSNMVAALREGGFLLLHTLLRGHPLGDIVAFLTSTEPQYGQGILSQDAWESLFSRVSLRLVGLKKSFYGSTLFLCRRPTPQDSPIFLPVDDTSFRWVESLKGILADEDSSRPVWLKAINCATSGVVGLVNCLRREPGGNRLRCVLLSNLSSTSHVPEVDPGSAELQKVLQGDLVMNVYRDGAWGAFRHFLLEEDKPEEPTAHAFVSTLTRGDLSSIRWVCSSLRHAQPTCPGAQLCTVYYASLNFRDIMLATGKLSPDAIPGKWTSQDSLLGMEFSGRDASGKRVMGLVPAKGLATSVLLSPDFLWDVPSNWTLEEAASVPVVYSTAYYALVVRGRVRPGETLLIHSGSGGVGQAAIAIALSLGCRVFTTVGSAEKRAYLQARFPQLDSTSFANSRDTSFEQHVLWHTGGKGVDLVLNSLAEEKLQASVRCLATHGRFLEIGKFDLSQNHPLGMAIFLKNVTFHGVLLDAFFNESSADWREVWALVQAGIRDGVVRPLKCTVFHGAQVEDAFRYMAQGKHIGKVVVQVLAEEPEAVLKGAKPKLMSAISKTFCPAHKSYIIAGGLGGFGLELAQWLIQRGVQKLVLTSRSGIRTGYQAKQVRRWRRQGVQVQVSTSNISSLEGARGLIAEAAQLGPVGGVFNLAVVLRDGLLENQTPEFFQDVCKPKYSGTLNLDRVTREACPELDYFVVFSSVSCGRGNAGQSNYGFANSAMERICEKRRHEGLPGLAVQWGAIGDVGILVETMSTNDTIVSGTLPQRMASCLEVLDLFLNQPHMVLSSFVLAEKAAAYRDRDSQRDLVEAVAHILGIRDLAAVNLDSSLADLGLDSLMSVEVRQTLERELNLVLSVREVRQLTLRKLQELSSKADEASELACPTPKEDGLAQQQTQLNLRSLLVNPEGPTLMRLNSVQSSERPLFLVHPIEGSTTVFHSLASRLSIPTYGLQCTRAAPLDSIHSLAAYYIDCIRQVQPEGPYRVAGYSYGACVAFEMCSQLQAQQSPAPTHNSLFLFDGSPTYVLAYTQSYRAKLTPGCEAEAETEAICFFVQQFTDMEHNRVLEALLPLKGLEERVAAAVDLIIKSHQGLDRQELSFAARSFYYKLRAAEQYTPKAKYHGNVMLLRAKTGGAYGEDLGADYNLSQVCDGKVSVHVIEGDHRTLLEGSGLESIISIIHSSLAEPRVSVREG

Cc1ccc(O)c(C)c1
inactive: all assays above

CCC(=O)O[C@H]1CC[C@H]2[C@@H]3CCC4=CC(=O)CC[C@]4(C)[C@H]3CC[C@]12C
active: [1] 2.65 µM | [9] 13.1 µM
inactive: all other assays above

O=C(N[C@H]1CN2CCC1CC2)c1cc2ccoc2cn1
active: [9] 50 µM
not listed: [1]
inactive: all other assays above

C1CC2OC2CC1C1CO1 (stereo not drawn)
not listed: [1] | [4] | [6]
inactive: all other assays above

Clc1ccc(Cl)cc1
not listed: [1]
inactive: all other assays above

O=C(NC(=O)c1cc(F)c(F)cc1Cl)Nc1cc(F)ccc1N1CCC(C(=O)O)CC1
active: [9] 25 µM
not listed: [1]
inactive: all other assays above

O=NN(c1ccccc1)c1ccccc1
active: [9] 25.9 µM
not listed: [1]
inactive: all other assays above

CC(C)(O)C(=O)Nc1ccc([N+](=O)[O-])c(C(F)(F)F)c1
active: [2] 0.0219 µM | [4] 0.0398 µM | [9] 0.0423 µM
not listed: [1]
inactive: all other assays above

CCCN(CCC)N=O
active: [9] 50 µM
not listed: [1]
inactive: all other assays above

COc1ccc(O)c(C(C)(C)C)c1
not listed: [1] | [6]
inactive: all other assays above

CCCCCCOC(=O)c1ccccc1C(=O)OCCCCCC
active: [9] 50 µM
not listed: [1] | [4]
inactive: all other assays above

CC1=C2C[C@H]3[C@@H](CC=C4C[C@@H](O)CC[C@@]43C)[C@@H]2CC[C@]12O[C@@H]1C[C@H](C)CN[C@H]1[C@H]2C
active: [9] 34.3 µM
not listed: [1]
inactive: all other assays above

ClC1=C(Cl)[C@]2(Cl)[C@@H]3[C@@H]4C[C@@H]([C@H]5O[C@@H]45)[C@@H]3[C@@]1(Cl)C2(Cl)Cl
active: [9] 28.3 µM
not listed: [1]
inactive: all other assays above

CN(C)CCO
not listed: [1]
inactive: all other assays above

CCC(C)c1cc([N+](=O)[O-])cc([N+](=O)[O-])c1O (stereo not drawn)
active: [2] 2.25 µM | [3] 1.16 µM | [5] 7.37 µM | [6] 11.1 µM | [7] 1.38 µM | [8] 2.51 µM | [9] 85.7 µM | [10] 1.5 µM

Cc1cccc([N+](=O)[O-])c1
active: [9] 50 µM
not listed: [1] | [2]
inactive: all other assays above

ClC1=C(Cl)[C@]2(Cl)[C@@H]3[C@@H](Cl)[C@H]4O[C@H]4[C@@H]3C1(Cl)C2(Cl)Cl
active: [9] 50 µM
not listed: [1] | [4]
inactive: all other assays above

Source: PubChem BioAssay (EPA / NIEHS)
